Data on one compound can be found in PubChem BioAssay (NCATS).

SMILES strings stand for the structures. Records with an inconclusive call do not appear. Calls of active or inactive are those of the source. Unless noted, calls follow the shape of the dose curve; as a rule, active = well fitted curve in the direction sought with a large enough effect; inconclusive = small, poorly fitted or top-dose-only effect, or another doubt; inactive = no such curve, though single readings can be large; an effect the other way counts as inactive or inconclusive.

The target in test [1] is 3',5'-cyclic-AMP phosphodiesterase 4B (Homo sapiens) (UniProt Q07343). In words: qHTS Assay for Inhibitors of PDE-IV (AID 607; active = well fitted activation curve with a large enough effect in the main read-out, with a control signal flat, not every such curve was filed as active). Conditions: HEK293 ACTOne CNG channel cells, membrane potential fluorescence; series mostly up to 22.9 µM. An outline of the steps: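 The readout is membrane depolarisation from a cAMP-sensing CNG channel, detected with a potential dye at ex 535/em 590. Cells were HEK293-derived (endogenous PDE-IV) at 1000 cells/well, titrated up to 22.9 uM final.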
For orientation: In qHTS, concentration-response curves come from the screen itself.

The target in test [2] is Ubiquitin carboxyl-terminal hydrolase 1 (Homo sapiens) (UniProt O94782). In words: Inhibitors of USP1/UAF1: Pilot qHTS (AID 504865).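 Also: rhodamine fluorescence freed from ubiquitin-rhodamine substrate followed over time; top concentration of the series differs between compounds; nearly all actives have a fitted effect of over 35% in size.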 To be noted: purified USP1/UAF1, Ub-rhodamine cleavage fluorescence; series mostly up to 54.9 µM. In outline:
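In 50mM HEPES pH 7.8 containing 0.5mM EDTA, 1mM TCEP, 0.1 mg/ml BSA and 0.01% Tween-20, 1nM USP1/UAF1 is exposed to compound for 15 min, then Ub-Rho (150nM final) is added and fluorescence is read over time.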

For test [3], the target named is Luciferin 4-monooxygenase (Photinus pyralis) (UniProt P08659). In words: Biochemical firefly luciferase enzyme assay for NPC (AID 624030).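 Also: purified P. pyralis luciferase at 10 nM with luciferin and ATP substrate; nearly all actives have a fitted effect of over 70% in size.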 To be noted: purified P. pyralis luciferase, luminescence, 5 min; series mostly up to 58.6 µM. An outline of the steps: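 Purified P. pyralis luciferase at 10 nM in 50 mM Tris Acetate (final), luminescence read within 5 minutes of enzyme addition to compounds. Activity normalised to PTC124 versus DMSO; concentration-response curves classed by r2, magnitude and activity.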

Test [4] is described as follows: S16 Schwann cell viability assay (CellTiter-Glo assay) (AID 624031). Also: potency is read from the fitted curve at half-maximal effect; nearly all actives have a fitted effect of over 70% in size. Conditions: S16 rat Schwann cells viability, 24 h; series mostly up to 57.5 µM. In outline: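 Luminescent ATP read-out (CellTiter-Glo) after 24 h compound exposure of native S16 rat Schwann cells at 37 °C. Signals were normalized between cell-free wells and DMSO-treated cells, set as 0% activity.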

A short description of test [5]: S16 Schwann cell PMP22 intronic element firefly luciferase assay (AID 624032). Also: potency is read from the fitted curve at half-maximal effect; nearly all actives have a fitted effect of over 30% in size. Conditions: S16 rat Schwann cells, PMP22 element FLuc, 24 h; series mostly up to 57.5 µM. An outline of the steps:
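Rat S16 Schwann cells stably carrying firefly luciferase driven by a PMP22 intronic element, in 10% FBS, treated 24 h at 37 C. ONE-Glo luminescence normalized to PTC124 control and DMSO (0%); curves classed by r2, magnitude and activity.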

Test [6] can be described thus: S16 Schwann cell PMP22 intronic element beta-lactamase assay (AID 624044; calls by dose curve; also: nearly all actives have a fitted effect of over 15% in size). To be noted: S16 rat Schwann cells, PMP22 element beta-lactamase FRET, 24 h; series mostly up to 38.3 µM. In outline:
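Beta-lactamase reporter under a PMP22 intronic regulatory element in stable S16 rat Schwann cells; 24 h compound exposure. 460 nm blue signal normalized between DMSO (0%) and potassium clavulanate, with 535 nm FRET tracking viability; curves classed by r2 and response.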

The next test relates to C2A. In words: qHTS profiling for inhibitors of Plasmodium falciparum proliferation (AID 504749). Also: potency is read from the fitted curve at half-maximal effect; nearly all actives have a fitted effect of over 60% in size. To be noted: P. falciparum in erythrocytes, SYBR Green DNA, 72 h; series mostly up to 28.7 µM. In outline:
(§1)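 SYBR Green fluorescence (ex 485 nm, em 535 nm) reports parasite DNA after 72 h compound exposure of infected red cells at 0.3% parasitemia, 2.5% hematocrit; signal normalized to 0.29 uM artemisinin and vehicle wells.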

For another test, the system named is CP217. The description is as above. Conditions: P. falciparum in erythrocytes, SYBR Green DNA, 72 h; series mostly up to 28.7 µM. An outline of the steps:
as §1

The test system of a further test is CP252. The description is as above. To be noted: P. falciparum in erythrocytes, SYBR Green DNA, 72 h; series mostly up to 28.7 µM. An outline of the steps: as §1
The next test has as its system CP256. Described as above. Conditions: P. falciparum in erythrocytes, SYBR Green DNA, 72 h; series mostly up to 28.7 µM. In outline: as §1
Another test deals with CP260. Described as above. To be noted: P. falciparum in erythrocytes, SYBR Green DNA, 72 h; series mostly up to 28.7 µM. An outline of the steps:
as §1

The next test relates to ICS. The description is as above. Conditions: P. falciparum in erythrocytes, SYBR Green DNA, 72 h; series mostly up to 28.7 µM. An outline of the steps:
as §1

Another test concerns N140. The description is as above. Conditions: P. falciparum in erythrocytes, SYBR Green DNA, 72 h; series mostly up to 28.7 µM. In outline:
as §1

The next test deals with P93_24. The description is as above. Conditions: P. falciparum in erythrocytes, SYBR Green DNA, 72 h; series mostly up to 28.7 µM. In outline:
as §1

In another test the test system is SC27B. The description is as above. Conditions: P. falciparum in erythrocytes, SYBR Green DNA, 72 h; series mostly up to 28.7 µM. In outline: as §1

Chain of 3',5'-cyclic-AMP phosphodiesterase 4B (Homo sapiens) (Q07343 whole entry, looked up): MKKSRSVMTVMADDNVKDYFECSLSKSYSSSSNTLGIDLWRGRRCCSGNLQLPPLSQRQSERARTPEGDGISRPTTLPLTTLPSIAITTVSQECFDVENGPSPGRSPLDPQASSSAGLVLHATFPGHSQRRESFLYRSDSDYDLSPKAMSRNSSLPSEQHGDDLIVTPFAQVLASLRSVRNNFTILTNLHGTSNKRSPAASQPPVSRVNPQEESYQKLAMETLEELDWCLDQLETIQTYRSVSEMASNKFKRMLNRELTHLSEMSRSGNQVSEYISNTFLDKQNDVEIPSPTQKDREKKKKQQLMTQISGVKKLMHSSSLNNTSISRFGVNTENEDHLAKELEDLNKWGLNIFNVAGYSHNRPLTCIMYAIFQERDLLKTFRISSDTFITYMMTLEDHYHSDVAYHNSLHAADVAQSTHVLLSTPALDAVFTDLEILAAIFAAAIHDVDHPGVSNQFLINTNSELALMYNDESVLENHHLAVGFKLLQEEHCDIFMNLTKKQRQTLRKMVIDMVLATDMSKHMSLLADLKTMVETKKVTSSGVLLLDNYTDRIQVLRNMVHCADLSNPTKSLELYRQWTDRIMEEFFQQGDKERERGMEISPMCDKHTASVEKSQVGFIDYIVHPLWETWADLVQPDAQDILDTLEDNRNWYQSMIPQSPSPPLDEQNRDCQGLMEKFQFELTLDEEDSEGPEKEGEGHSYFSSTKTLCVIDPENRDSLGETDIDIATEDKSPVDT
Chain of Ubiquitin carboxyl-terminal hydrolase 1 (Homo sapiens) (O94782 whole entry, looked up): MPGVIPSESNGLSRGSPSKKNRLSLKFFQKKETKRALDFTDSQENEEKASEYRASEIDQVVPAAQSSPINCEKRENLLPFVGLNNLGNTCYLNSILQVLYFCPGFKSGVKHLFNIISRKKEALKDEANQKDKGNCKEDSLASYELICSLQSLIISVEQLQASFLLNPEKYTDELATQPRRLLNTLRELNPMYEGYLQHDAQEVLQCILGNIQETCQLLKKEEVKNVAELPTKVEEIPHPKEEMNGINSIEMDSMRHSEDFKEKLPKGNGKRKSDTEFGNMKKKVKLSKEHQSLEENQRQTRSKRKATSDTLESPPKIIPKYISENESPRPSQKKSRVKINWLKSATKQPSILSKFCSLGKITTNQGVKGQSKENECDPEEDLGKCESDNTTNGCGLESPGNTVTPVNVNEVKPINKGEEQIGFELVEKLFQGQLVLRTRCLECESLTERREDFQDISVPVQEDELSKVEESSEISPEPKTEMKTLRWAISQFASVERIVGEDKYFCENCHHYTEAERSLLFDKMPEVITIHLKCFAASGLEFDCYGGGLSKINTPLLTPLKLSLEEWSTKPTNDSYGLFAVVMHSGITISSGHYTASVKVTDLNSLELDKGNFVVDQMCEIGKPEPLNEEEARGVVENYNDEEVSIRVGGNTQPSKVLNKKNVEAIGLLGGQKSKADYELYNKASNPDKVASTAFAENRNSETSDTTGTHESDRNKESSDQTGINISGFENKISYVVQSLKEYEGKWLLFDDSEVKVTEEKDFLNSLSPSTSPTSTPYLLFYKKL
Chain of Luciferin 4-monooxygenase (Photinus pyralis) (P08659 whole entry, looked up): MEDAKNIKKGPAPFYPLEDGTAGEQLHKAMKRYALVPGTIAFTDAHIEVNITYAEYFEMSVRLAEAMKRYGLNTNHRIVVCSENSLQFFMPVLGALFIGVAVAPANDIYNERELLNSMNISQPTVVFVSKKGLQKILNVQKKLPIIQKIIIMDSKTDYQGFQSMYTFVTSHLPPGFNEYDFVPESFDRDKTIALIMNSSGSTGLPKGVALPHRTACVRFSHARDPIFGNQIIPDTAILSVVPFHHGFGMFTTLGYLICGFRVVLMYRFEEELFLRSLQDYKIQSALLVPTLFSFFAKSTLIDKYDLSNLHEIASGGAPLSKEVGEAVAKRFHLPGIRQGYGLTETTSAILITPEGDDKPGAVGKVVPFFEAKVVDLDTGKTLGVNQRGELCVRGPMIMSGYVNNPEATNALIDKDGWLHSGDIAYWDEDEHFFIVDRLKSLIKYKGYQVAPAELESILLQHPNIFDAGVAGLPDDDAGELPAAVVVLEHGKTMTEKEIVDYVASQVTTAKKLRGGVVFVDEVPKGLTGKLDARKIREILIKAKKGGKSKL

As for `CN1CC[C@H](CN2c3ccccc3Sc3ccccc32)C1`, the Potency entry in test [1], in test [2], in test [3] and in test [6] was “inactive” in each case. Further, the Potency is 36.1 µM (active) in test [4]; 32.2 µM (active) in test [5]; 10 µM (active) in the test with C2A; 11.2 µM (active) in the test with CP217; 11.2 µM (active) with CP252; 8.91 µM (active) with CP256. The Potency with CP260 was 11.2 µM (active); in the test with ICS, 2 µM (active); with N140, 11.2 µM (active); in the test with P93_24, 7.08 µM (active); in the test on SC27B, 11.2 µM (active).
